Molecules are shown by their SMILES. This is part of a sample that, as a whole, favours compounds with a hit. Of some 83,000 tested, about 20% had one in any assay.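 Results are percent growth after 48 hours of single-concentration exposure. 100 means growth as in untreated cells, lower positive values show inhibition; negative values down to -100 show cell death.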 Values without a mark were called inactive. Calls of active or inactive are those of the source. Rule for the calls: active = growth percent below 10; inactive = the rest.

The record followed here is PubChem BioAssay (NCI).

This test has as its system IGROV1 ovarian. Kind of test: NCI-60 one-dose screen, 48 h (100 = growth as untreated, 0 = no growth, -100 = all killed). The following applies: 10 µM unless noted.
Regarding `CCOC(=O)c1c(C)c2c(n1Cc1ccccc1)CSCC2=O`, the growth is 32.6% [100 µM].
For the compound `O=C(CN1CCN(c2cc3c(cc2F)c(=O)c(C(=O)O)cn3C2CC2)CC1)N/N=C/c1ccco1`, the growth was 101%.
The figure for `Clc1ccc(-c2cc(-c3ccccc3)nc(NCCNc3ccnc4cc(Cl)ccc34)n2)cc1` is -61.3% (active); for `N#C/C(=C\C=C\c1ccc(-c2cc(Cl)ccc2Cl)o1)c1nc2ccccc2s1` it is 70.6%.
The figure for `COc1cc(OC)c(C(=O)C(CN(C)C)CN(C)C)cc1OC` is 109%; for `CCn1cc(CNc2ccc(C(=O)Nc3cc4cc(OC)c(OC)cc4c(C)n3)cc2)cn1` it is 73%.
Take `N#Cc1c(-c2ccccc2)nc(SCc2nnc(-c3ccc(Cl)cc3)o2)[nH]c1=O`: the growth was 103%.
In the case of `O=P(O)(O)OCC1OC(n2cnc3c(NCc4ccco4)ncnc32)C(O)C1O` (stereo not given), the growth is -36.4% (active).
For the compound `CCN(CC)CCCN1C(=O)c2c(c(C)c3c(oc4ccc(O)cc43)c2C)C1=O`, the growth is 75.2%.
With `O=[N+]([O-])c1ccc(-c2cn3nc(-c4c[nH]c5ccccc45)sc3n2)cc1` the figure was 89%; with `Cc1nc2ccccc2c(/C=C/c2ccccc2)c1C(=O)/C=C/c1ccccc1`, 18.5%; with `O=C1Nc2c(C(=O)O)cccc2/C1=N/c1n[nH]c(=S)s1`, 83%.
The figure for `CC(=O)Oc1ccc(OC(C)=O)c2ccccc12` is 68.5%; for `COC(=O)/C=C1/SC(=Nc2ccc([N+](=O)[O-])cc2)N(CCc2c[nH]c3ccc(O)cc23)C1=O` it is 42.6%.
The figure for `[2H]C([2H])([2H])Oc1ccc(F)cc1/C=C/C(=O)/C=C(/C=C/c1cc(F)ccc1OC([2H])([2H])[2H])OB(F)F` is 87.4%; for `Nc1c(C(=O)Nc2cccc(Cl)c2)sc2nc3c(cc12)CCCC3` it is 106%; for `NS(=O)(=O)c1ccc(C(=O)NN2C(=O)c3c(Br)c(Br)c(Br)c(Br)c3C2=O)cc1` it is 104%.
As to `Cc1c(Cl)cccc1C(=O)Nc1nc2c(s1)CN(C(=O)c1ccc(C(F)(F)F)cc1)CC2`, the growth was 17.9%.
With `CCCCCN(CCCCC)CC(O)c1cc(C)c2ccc3cc(C(C)C)ccc3c2c1` (stereo not given) the figure was -12.8% (active).
The figure for `CCC1S/C(=N\N=C(\C)c2cc3cc(Cl)ccc3o2)N(c2ccccc2)C1=O` (stereo not given) is 671%; for `CN1C(=O)/C(=C/c2ccc(C(=O)Nc3ncc(Cc4cccc(Cl)c4)s3)cc2)SC1=S` it is 61.9%; for `O=C(NCc1cccc(CNC(=O)Nc2nc3ccccc3[nH]2)c1)Nc1nc2ccccc2[nH]1` it is 13.7%.
The figure for `COc1ccc(Cn2cc3c(c2-c2ccccc2)CCc2cnoc2-3)cc1` is 21.7%.
On to `Cc1ccc(CNc2c3ccccc3nc3ccccc23)cc1`, for which the growth was 19.4%.
With `FC(F)(F)c1ccc(Cn2cc(CSc3nc4ccccc4s3)nn2)cc1` the figure was 97.7%; with `COc1cc(OC)c2sc(-c3ccc(-n4cncc4-c4cc(OC)c(OC)c(OC)c4)cc3)nc2c1`, 63.9%; with `C#CCn1cnc2cnc(Nc3cccc(NC(=O)C=C)c3)nc21`, 75.2% [6.25 µM].
With `CC(=O)/C(=C/c1ccc([N+](=O)[O-])cc1)C(=O)c1ccccc1` the figure was 82.9%; with `CCOC(=O)/C=C1\S/C(=N\Nc2cc(=O)[nH]c3ccccc23)N(c2ccccc2)C1=O`, 105%.
The figure for `Cc1ccc(/C=C/C(=O)c2ccc(-n3cc(CN4CCN(c5cc6c(cc5F)c(=O)c(C(=O)O)cn6C5CC5)CC4)nn3)cc2)cc1` is 69.9%.
